# Measurements reported in PubChem BioAssay AID1832 (Broad Institute, 2009).
# Among all 300,000 compounds or so, about 1,100 (0.37%) were called active. The sample holds actives, similar compounds and a random draw of the others, so the mix is not that of the screen. Values without a mark were called inactive.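 The calls were made as follows: active = inhibition past about -25% in most replicates, and total fluorescence under double the plate's negative control median (limit read from the data); inconclusive = replicates evenly split on the limit, or fluorescence at least double controls; inactive = too little inhibition in most replicates.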
# Molecular target: Zinc finger protein mex-5 (Caenorhabditis elegans) (UniProt Q9XUB2)
# Experiment: MEX-5 zinc finger RNA-binding disruptors – biochemical, C. elegans, fluorescence polarization, MLPCN library, primary screen (AID 1832);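 also: 0% = DMSO and -100% = 5 µM competing unlabeled TCR2 RNA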
# Conditions: MEX-5/FITC-TCR2 RNA binding, at 10 µM, active compounds read low
# Chain of Zinc finger protein mex-5 (Caenorhabditis elegans) (Q9XUB2 whole entry, looked up): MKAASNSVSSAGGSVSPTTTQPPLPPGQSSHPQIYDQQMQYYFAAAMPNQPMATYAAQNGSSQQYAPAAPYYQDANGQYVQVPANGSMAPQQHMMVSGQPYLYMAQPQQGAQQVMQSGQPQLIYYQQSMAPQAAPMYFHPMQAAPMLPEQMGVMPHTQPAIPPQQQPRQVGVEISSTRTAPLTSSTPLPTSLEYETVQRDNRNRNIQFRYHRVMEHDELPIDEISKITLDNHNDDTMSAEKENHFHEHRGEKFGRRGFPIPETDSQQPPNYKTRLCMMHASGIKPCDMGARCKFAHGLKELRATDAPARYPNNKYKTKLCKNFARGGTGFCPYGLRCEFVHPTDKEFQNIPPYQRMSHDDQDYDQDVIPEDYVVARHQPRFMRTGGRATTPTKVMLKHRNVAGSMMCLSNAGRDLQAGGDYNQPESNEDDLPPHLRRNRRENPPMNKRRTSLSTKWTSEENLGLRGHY
row,SMILES,activity score (negative = inhibition of binding)
1,Cc1ccc(-c2cc(C(=O)NC3CCN(Cc4ccccc4)CC3)c3ccccc3n2)cc1,-2.28%
2,COc1cc2c(cc1/C=C1/NC(=O)N(c3ccccc3)C1=O)OCO2,-27% (active)
3,COc1ccccc1OCCOc1ccc(/C=C2\C(=N)N3N=C(C)SC3=NC2=O)cc1,0.998%
4,COc1ccc(CCn2c(NN=C3CCCC3)nc3c2c(=O)[nH]c(=O)n3C)cc1,1.31%
5,CCOCCCNC(=S)Nc1ccc2nc(N3CCN(CC)CC3)cc(C)c2c1,2.27%
6,Cc1ccc(-n2cc(CN(C)Cc3nccn3C)c(-c3cccc(C)c3)n2)cc1,1.9%
7,COC(=O)c1ccc(NC(=S)Nc2cccc(C)n2)cc1,-0.058%
8,CCCCC1N2CC3([N+](=O)[O-])CN1CC([N+](=O)[O-])(C2)C3(C)C (configuration not stated),-0.199%
9,CC(C)CC(=O)c1c[nH]c(C(=O)NCc2ccccc2)c1,-0.164%
10,COc1ccc(-c2cc(=O)c3c(O)cc(O[C@@H]4O[C@H](CO[C@@H]5O[C@@H](C)[C@H](O)[C@@H](O)[C@H]5O)[C@@H](O)[C@H](O)[C@H]4O)cc3o2)cc1O,0.902%
11,COc1ccc(CCn2c(=N)c(C(=O)NCC3CCCO3)cc3c(=O)n4cccc(C)c4nc32)cc1OC (configuration not stated),1.85%
12,CCn1nc(C)c(NC(=O)/C=C/c2ccc(OC)c(COc3ccc(Br)cc3)c2)c1C,-2.54%
13,O/N=C1\CC2(Cc3nonc31)OCCO2,2.02%
14,COc1ccc(C(=O)O/N=C(\N)c2ccccn2)cc1[N+](=O)[O-],-0.00548%
15,COC(=O)NNC1=CC(=O)CC(C)(C)C1,-6.29%
16,C=CCOc1ccccc1NC(=O)CN1C(=O)CNC1=O,1.49%
17,O=C(Cn1nc(C(=O)O)c2ccccc2c1=O)Nc1ccc(F)cc1,-2.04%
18,CSc1ncc(C(=O)NCCCc2ccccc2)c(C)n1,-2.7%
19,Clc1cc(-c2ccc(/C=N/n3cnnc3)o2)ccc1Br,-34% (active)

row,SMILES,activity score (negative = inhibition of binding)
1,COc1ccc(/C=C2\SC(=S)N(CCC(=O)Nc3ccccn3)C2=O)cc1OC,-2.36%
2,COc1cc(/C=C2/C(=O)ON=C2C)ccc1OCc1cccc(F)c1,-9.55%
3,Cc1ccc(-c2nn(-c3ccccc3)cc2/C=C2\SC(=S)N(CCCCCC(=O)O)C2=O)o1,-7.25%
4,O=C1Cc2ccccc2Sc2ccc(Cl)cc21,-1.6%
5,Brc1cc(/C=N/n2cnnc2)oc1Br,0.986%
6,COc1cccc(NC(=O)C(=O)c2cn(CC(=O)N3CCOCC3)c3ccccc23)c1,-27.9% (active)
7,COc1cc([C@H](Cc2ccccc2)NC(C)=O)oc(=O)c1,-29.7% (active)
8,O=C(Nc1cccc2c1N(C(=O)c1ccco1)CCC2)c1ccco1,-0.00473%
9,CN1C(=O)c2cccc3c(N)ccc(c23)C1=O,-51.4% (active)
10,CCCNC(=O)N1CCC(c2ccc3c(c2)OCO3)CC1,2.15%
11,O=C(c1ccc(F)cc1)n1c(=S)nc2ccccn21,0.662%
12,CCOC(=O)COc1cc(O)c2c(=O)cc(-c3ccccc3)oc2c1,0.422%
13,O=C(CCC(=O)NNc1nc2ccccc2c2nc(-c3ccccc3)nn12)NCCCN1CCCC1=O,0.509%
14,Cc1cc([N+](=O)[O-])ccc1NC(=O)c1ccc(NC(=O)C(C)C)cc1,0.662%
15,Cc1nn(C)cc1N1C(=O)c2cccc3c(N)ccc(c23)C1=O,1.83%
16,Oc1c(Cl)cc(Cl)c(Cl)c1Cc1c(O)c(Cl)cc(Cl)c1Cl,-82.9% (active)
17,COCC(=O)N=Nc1c(O)[nH]c2ccccc12,-1.5%
18,CC(C)[C@H](NC(=O)N1c2ccccc2NC(=O)[C@@H]1C(C)C)C(=O)N[C@H](C(=O)O)c1ccccc1,1.76%
19,Cc1c(NC(=O)c2cccnc2)c(=O)n(-c2ccccc2)n1C,0.492%

row,SMILES,activity score (negative = inhibition of binding)
1,Cc1cc(NS(=O)(=O)c2ccc(NC(=S)NC(=O)c3ccc(F)cc3Cl)cc2)no1,-0.765%
2,O=C(COC(=O)c1cccc(Cl)c1)Nc1ccc2[nH]c(=O)[nH]c2c1,0.565%
3,O=C(Cn1cncn1)N/N=C/c1c2ccccc2cc2ccccc12,-30% (active)
4,O=C(Nc1ccc(C(=O)N2CCCCC2)cc1)c1cccc([N+](=O)[O-])c1,1.72%
5,O=C(NCc1ccc2c(c1)OCO2)C(=O)NCC1OCCN1S(=O)(=O)c1ccc(F)cc1 (configuration not stated),-0.888%
6,COc1ccc(-c2onc3ccc(C(C)=O)cc23)cc1,-69.7% (active)
7,CCCCn1nc(C(=O)Nc2ccc(S(=O)(=O)Nc3ncccn3)cc2)c2ccccc2c1=O,2.51%
8,c1ccc2c(c1)CCc1snnc1-2,2.39%
9,CSc1nnc(SCc2nc3sc(C(=O)O)c(C)c3c(=O)[nH]2)s1,-39.1% (active)
10,CCCCCCn1c(CN2CCCC(C)C2)nc2c1c(=O)n(C)c(=O)n2C (configuration not stated),-0.485%
11,Cc1ccnc(N2C(=O)c3ccc([N+](=O)[O-])cc3C2=O)c1,0.424%
12,O=C(NCCCN1CCOCC1)C1CCCN(S(=O)(=O)N2CCCCC2)C1 (configuration not stated),0.135%
13,CCOc1ccc(C2=CC(c3ccccc3)n3ncnc3N2)cc1 (configuration not stated),0.973%
14,Cc1cc(C)nc(NNC2=CC(=O)CC(C)(C)C2)n1,-66.2% (active)
15,CN1C(=O)/C(=C/c2ccco2)SC1=Nc1cccc(C(=O)O)c1,-30.7% (active)
16,C=CCOc1ccc(/C=C2/C(=O)ON=C2C)cc1OCC,-10.9%
17,COc1cc(C(=S)N2CCOCC2)cc(OC)c1OC(=O)c1ccc([N+](=O)[O-])cc1[N+](=O)[O-],-2.68%
18,CCOC(=O)c1sc2nc(C)[nH]c(=O)c2c1C,-1.49%
19,COCCN1C=C2C(=O)C(C)(OC(=O)C3CCCC3)C(=O)C=C2C=C1c1ccsc1 (configuration not stated),-2.5%
